Screening results deposited in PubChem by National Center for Advancing Translational Sciences (NCATS).
Only a selection was taken, and hits are over-represented in it overall.
LmPK inhibitor – qHTS Assay for Inhibitors of Leishmania Mexicana Pyruvate Kinase (LmPK); purified LmPK, Kinase-Glo ATP luminescence, 1 h; Potency, µM (titrated, usually from 57.5 µM), actives largely listed as inhibitors; 290,000 tested, 0.37% active; Q27686
Target sequence (Q27686 whole entry, looked up): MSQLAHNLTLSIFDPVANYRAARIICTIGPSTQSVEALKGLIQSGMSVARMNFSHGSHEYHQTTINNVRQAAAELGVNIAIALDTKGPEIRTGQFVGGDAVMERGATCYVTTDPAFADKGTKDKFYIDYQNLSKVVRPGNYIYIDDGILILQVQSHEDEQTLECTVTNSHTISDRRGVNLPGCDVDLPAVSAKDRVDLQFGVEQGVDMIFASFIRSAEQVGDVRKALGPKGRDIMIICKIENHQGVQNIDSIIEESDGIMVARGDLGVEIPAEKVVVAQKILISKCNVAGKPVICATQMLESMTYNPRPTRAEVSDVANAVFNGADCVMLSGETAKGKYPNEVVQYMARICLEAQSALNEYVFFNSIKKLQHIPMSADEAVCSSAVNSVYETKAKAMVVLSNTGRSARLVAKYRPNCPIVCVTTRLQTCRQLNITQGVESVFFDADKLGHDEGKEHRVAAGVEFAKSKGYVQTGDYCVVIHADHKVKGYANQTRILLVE
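qHTS format; LmPK 0.1 nM; substrates PEP 0.5 mM and ADP 0.1 mM. One-hour room-temperature incubation, then coupled luciferase luminescence; 0.5 nM enzyme wells mark activation.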
Shiga inhibitor – A qHTS for Small Molecule Inhibitors of Shiga Toxin; Vero cells, Shiga toxin protein synthesis inhibition reporter; inhibition, % at 38.7 µM; 290,000 tested, 9.2% active; AID 2315, 2010; in the data active = inhibition mostly above about 28%, no sharp cut-off; inactive = mostly below about 43%
FBPA Giardia inh – qHTS Assay for Inhibitors of Fructose-1,6-bisphosphate Aldolase from Giardia Lamblia. purified Giardia FBPA. Potency, µM (titrated, usually from 59.6 µM), hits mostly inhibitors. A8B2U2. 290,000 tested, 0.71% active; also: nearly all actives have a fitted effect of over 55% in size
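40 nM FBPA preincubated 10 min at RT with compound (up to 57.5 uM final), then substrate plus GAPDH/TPI/NAD/arsenate coupling and diaphorase/resazurin added. Fluorescence read after 20 min at RT, 525/598 nm.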
Sm TGR inh – qHTS Assay for the Inhibitors of Schistosoma Mansoni Peroxiredoxins; purified TGR, DTNB reduction, TNB absorbance 405 nm; AID 485364, 2010; 360,000 tested, 3% active; Potency, µM (highest dose often 114 µM), usual class: inhibitors; Schistosoma mansoni thioredoxin glutathione reductase (TGR), Q962Y6; also: nearly all actives have a fitted effect of over 60% in size
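TGR 20 nM + NADPH 100 uM (dispensed conc.), cpd preinc 15 min RT; start with NADPH (500 uM addition) then DTNB (15 mM addition). Kinetic TNB absorbance, 405 nm filter. Four-parameter Hill fit across titration.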
Tb PYK inh – qHTS of Trypanosoma Brucei Inhibitors; pyruvate kinase (Trypanosoma brucei), Q57TT1; TbPYK enzyme, Kinase-Glo Plus ATP luminescence, 45 min; Potency, µM (titrated, usually from 76.8 µM), most hits filed as inhibitors; 410,000 tested, 0.12% active; AID 624173, 2012; also: nearly all actives have a fitted effect of over 50% in size
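Luminescence from Kinase-Glo Plus, added after a 45-minute room-temperature reaction, served as the end-point read-out. The enzyme and substrate were preincubated with compound before ADP (130 uM final) initiated turnover. Concentration-effect curves came from normalized qHTS data.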
CHX counter – Cycloheximide Counterscreen for Small Molecule Inhibitors of Shiga Toxin; cell reporter, cycloheximide protein synthesis inhibition counterscreen; 300,000 tested, 12% active; max response, %; in the data active = max response mostly above about 13%, no sharp cut-off; inactive = mostly below about 14%; also: read at 38.3 µM for the half of the compounds with a filed dose
Numbers stand for hits; n = inactive; u = inconclusive; x = no result given; [ ] = remark or other dose. Unless noted, calls follow the shape of the dose curve; as a rule, active = well fitted curve in the direction sought with a large enough effect; inconclusive = small, poorly fitted or top-dose-only effect, or another doubt; inactive = no such curve, though single readings can be large; an effect the other way counts as inactive or inconclusive.

SMILES | LmPK inhibitor | Shiga inhibitor | FBPA Giardia inh | Sm TGR inh | Tb PYK inh | CHX counter
COc1ccc(OCC2CCNCC2)cc1 | n | 38.7 | n | 35.5µM | n | 32.9
Cc1ccc(C(C(=O)NC2CCCCC2)N(C(=O)CCCC(=O)Nc2ccccn2)c2ccc3c(c2)OCCO3)cc1 (configuration not stated) | n | n | n | n | n | 10.6
CCc1nnc(NS(=O)(=O)c2ccc(N/C=C\C(=O)c3ccc4ccccc4c3)cc2)s1 | n | n | n | n | n | 24.0
Cc1cccc(C(C)C)c1NC(=O)Cn1c(=O)oc2cc(S(=O)(=O)N3CCCC3)ccc21 | x | x | x | n | n | x
CCCOCCN(C(=O)CCl)c1c(CC)cccc1CC | x | n | n | x | x | n
CS(=O)(=O)N(CC(=O)N1CCCCC1)c1cccc(F)c1 | n | n | n | n | n | n
C/C(=C\CO)CCO | x | x | n | x | x | x
CC(C)(C)C(=O)OCc1nc(-c2ccc(Cl)cc2)cs1 | n | 69 | n | n | n | 59
CCOc1ccc(CCNC(=O)Cn2cccc2C(=O)c2ccccc2C)cc1OCC | n | n | n | u | n | n
Cc1ccc(CN(CC2CCCO2)C(=O)CN2C(=O)C(C(C)C)Oc3ccccc32)o1 (configuration not stated) | n | n | n | 35µM | u | n
COc1cccc(NC(=O)Cn2c(=O)n(Cc3nc(-c4ccccc4)no3)c(=O)c3ccccc32)c1 | x | x | x | n | n | x
Fc1ccccc1/C=N/n1c(C2CCCCC2)n[nH]c1=S | n | n | n | n | u | n
CCOc1ccc(OCC)c(NC(=O)C(NS(=O)(=O)c2ccc(Br)s2)c2ccccc2)c1 (configuration not stated) | x | x | x | n | n | x
CCOC(=O)c1csc(NC(C)=O)n1 | n | n | n | n | n | 28
COc1ccc(C(=O)CC(=O)C(=O)Nc2cc(C)ccc2C)cc1 | n | n | n | n | n | n
COc1ccc(N/C=C/C(=O)c2ccc(Cl)cc2)cc1 | n | 69.2 | n | n | n | 63.2
O=C(NCC1(c2ccccc2)CCCC1)C(=O)NCC1(c2ccccc2)CCCC1 | n | n | n | 39.8µM | n | n
Cc1ccc(C2CC(=O)N(Cc3ccccc3F)c3c2c(C)nn3-c2nc(C)cc(C)n2)cc1 (configuration not stated) | x | x | x | n | n | x
Cc1ccc2cc(C3CC(c4ccco4)=NN3S(=O)(=O)c3ccccc3)c(Cl)nc2c1 (configuration not stated) | n | n | n | n | n | n
Cc1cc(C(=O)CN2CCC(C)CC2)c(C)n1-c1ccccc1F | n | n | n | n | n | n
Cn1ncc2c(NNC(=O)Cc3ccccc3)ncnc21 | n | n | n | n | n | n
S=C(Nc1ccc(Br)cc1Cl)Nn1cnnc1 | n | n | n | n | n | n
CCCCCCC#Cc1cc(OC)c(OC)cc1C(N1CC(C)c2ccccc21)N1CC(C)c2ccccc21 (configuration not stated) | x | x | n[12.9 µM] | x | x | x
Cn1c(=O)c(CCc2ccccc2)nc2cnc(OCc3ccccc3)nc21 | x | x | n | x | x | x
COCCn1c2c([n+](Cc3cnccn3)c1C)C(=O)c1ccccc1C2=O | x | x | x | x | n | x
SMILES | LmPK inhibitor | Shiga inhibitor | FBPA Giardia inh | Sm TGR inh | Tb PYK inh | CHX counter
CCOC(=O)c1csc(-c2sccc2Br)n1 | 16µM | 54 | n | n | n | 51
CC(C)Oc1cccc(NC(=O)c2ccccc2C(F)(F)F)c1 | x | x | x | x | n | x
CCc1ccc(-c2nc(-c3ccncc3)no2)cc1 | n | 85.4 | n | n | n | 41.8
O=C1CCCN1CCCNc1ncnc2c1[nH]c1ccc(Cl)cc12 | n | n | n | n | n | 13.1
Cc1cc(CNC(=O)c2ccc3nc(Cc4ccccc4F)oc3c2)nn1C | n | 94 | x | n | n | 42
CSc1ncccc1C(=O)Nc1nc2ccc(Oc3ccccc3)cc2s1 | n | 56 | n | n | n | 15
CC(C)OC(=O)c1ccc(NC(=O)c2ccco2)cc1 | n | 77 | n | n | n | 46
Cc1ccc(C2/C(=C(/O)c3cnn(-c4ccccc4)c3C)C(=O)C(=O)N2CCCN2CCOCC2)o1 (configuration not stated) | n | 54 | n | 10µM | x | 34
Cc1ccc(-n2c(Cc3ccccc3)n[nH]c2=S)c(C)c1 | n | n | n | n | 10µM | n
Cc1occc1C(=O)NNC(=O)CN1C(=O)NC2(CCCCC2)C1=O | x | x | x | n | n | x
CC(=O)N1N=C(c2cccc(Cl)c2)OC1c1ccc(C(C)C)cc1 (configuration not stated) | n | n | n | n | x | 23
CC1(C)CC(=O)C2=C(C1)O[C@@]1(CCCCN3C(=O)c4ccccc4C3=O)Cc3ccccc3C2O1 | n[11.5 µM] | n | n[12.9 µM] | n[22.9 µM] | x | n
Cc1ccc(OCc2nc(-c3ccc(C(=O)NCCc4ccc(S(N)(=O)=O)cc4)cc3)oc2C)cc1 | x | x | x | n | n | x
Cc1c(C(N)=O)sc2nc(-c3ccccc3)cn12 | n | 87 | n | n | n | 36
CCOc1ncccc1C(=O)Nc1ccc2nc(C)sc2c1 | n | 50 | n | n | n | 14
COc1ccc(-c2cc(C(=O)Nc3ccc(OC)cc3OC)no2)cc1 | n | n | n | n | n | n
COc1ccc(C2=C/C(=C\c3cccc(OC(C)=O)c3)C(=O)O2)cc1 | n | n | n | n | n | 24
Cc1cc(C)nc(NS(=O)(=O)c2ccc(NC(=O)c3ccc4c(c3)OCO4)cc2)n1 | n | n | n | n | n | n
COc1ccc(C(=O)Nc2cccc(C(C)=O)c2)cc1OC | u | n | n | n | n | 30
O=C(CSc1ccc(-c2cccc([N+](=O)[O-])c2)nn1)N1CCCCCC1 | n | n | n | n | n | 19.4
COc1cc(/C=N/NC(=O)c2nnn(-c3nonc3N)c2-c2cccs2)ccc1O | n | n | x | n | n | n
Cc1ccccc1OCC(=O)N(Cc1ccc(N(C)C)cc1)CC1CCCO1 (configuration not stated) | x | x | x | n | n | x
COCc1cc(C)nc(SCC(=O)Nc2ccc3c(c2)OCCO3)c1C#N | n | n | x | n | n | 11
COc1ccc(C2Nc3ccccc3C(=O)N2c2ccc(C)cc2)cc1Cn1cc([N+](=O)[O-])cn1 (configuration not stated) | n | 50 | n | n | n | 38
O=C(CCc1nnc(CCCCc2ccccc2)o1)NCCN1CCOC1=O | n | 84 | n | n | n | 21
SMILES | LmPK inhibitor | Shiga inhibitor | FBPA Giardia inh | Sm TGR inh | Tb PYK inh | CHX counter
CCCN1CCc2c(sc(NC(=O)CCS(=O)(=O)c3ccccc3)c2C(=O)OC)C1 | n | n | x | 22.4µM | n | n
Nc1ccccc1Oc1ccc2ccccc2c1 | n | 42 | n | n | n | n
O=C(NCc1cccs1)c1ccc(N2CCCC2=O)cc1 | n | 53 | n | n | n | 36
CSc1ncc(/C=C2/C(=O)NC(=O)N(C)C2=O)cn1 | n | n | n | 1.41µM | u | n
COc1ccc(-c2noc(COc3ccc(Br)cc3C)n2)cc1OC | x | x | x | n | n | x
S=c1[nH]nc(-c2cc(-c3ccccc3)n[nH]2)n1/N=C/C(Br)=C/c1ccccc1 | n | 63 | n | u | u | 28
COc1ccc(/C=C(/C(=O)c2cccs2)N2C=CC=CC2=C(C#N)C#N)cc1 | n | 47 | n | 0.28µM | n | 41
COc1cccc(CNC(=O)CCn2nc(C)c3c(C)n(-c4ccccc4)nc3c2=O)c1 | x | x | x | n | n | x
